ERa coact pot = enhancers of ERα–SRC-1 coactivator binding, primary screen, biochemical, TR-FRET, ERα LBD, low estradiol; Estrogen receptor (Homo sapiens), P03372; AID 639, 2007; coactivator binding (% of control), % at 25.6 µM; hit rate 1.3% among 86,000; TR-FRET ERalpha-LBD/SRC-Cy5 coactivator binding, 2 h; 100 = basal binding, no effect; in the data active means activity above about 200%;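 further: binding measured in presence of low estradiol as agonist stimulus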
hDAT+cocaine = changed hDAT dopamine uptake under cocaine IC80, either direction, primary screen, cocaine antagonist project, cell-based, LLC-PK1 hDAT, [14C]-dopamine uptake, MLSMR. Sodium-dependent dopamine transporter (Homo sapiens), Q01959. LLC-PK1 hDAT cells, [14C]-dopamine uptake with cocaine IC80; actives deviate in either direction. B-score at 10 µM. hit rate 1.3% among 110,000. AID 449768, 2010;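 active means Z score or B-score, a plate-position-corrected score, falls beyond the plate's 99.7% confidence bounds, in either direction; inactive means both scores lie inside the 99.7% bounds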
MT1-MMP txn act = MT1-MMP promoter reporter activation – cell-based, luciferase luminescence, primary screen. HT1080 MT1-MMP promoter luciferase reporter, overnight; stronger effect = higher value. hit rate 0.16% among 86,000. activation factor at 10 µM;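 active means activation factor of at least 2 for MT1-MMP transcription at 10 µM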
ERb coact inh = inhibitors of ERβ-SRC1 coactivator interaction, primary screen, biochemical, TR-FRET, ERβ LBD, SRC-1 peptide; Estrogen receptor beta (Homo sapiens), Q92731; TR-FRET ER-beta LBD / SRC1-Cy5 peptide binding; receptor agonist-loaded with 1 µM estradiol; inhibition, % at 25.6 µM; hit rate 1.3% among 86,000;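 active means compounds whose percent inhibition of the receptor-coactivator binding signal exceeds about 50% in the single-dose screen, limit read from the data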
Target sequence (Q92731 whole entry, looked up, the tested form may be a part): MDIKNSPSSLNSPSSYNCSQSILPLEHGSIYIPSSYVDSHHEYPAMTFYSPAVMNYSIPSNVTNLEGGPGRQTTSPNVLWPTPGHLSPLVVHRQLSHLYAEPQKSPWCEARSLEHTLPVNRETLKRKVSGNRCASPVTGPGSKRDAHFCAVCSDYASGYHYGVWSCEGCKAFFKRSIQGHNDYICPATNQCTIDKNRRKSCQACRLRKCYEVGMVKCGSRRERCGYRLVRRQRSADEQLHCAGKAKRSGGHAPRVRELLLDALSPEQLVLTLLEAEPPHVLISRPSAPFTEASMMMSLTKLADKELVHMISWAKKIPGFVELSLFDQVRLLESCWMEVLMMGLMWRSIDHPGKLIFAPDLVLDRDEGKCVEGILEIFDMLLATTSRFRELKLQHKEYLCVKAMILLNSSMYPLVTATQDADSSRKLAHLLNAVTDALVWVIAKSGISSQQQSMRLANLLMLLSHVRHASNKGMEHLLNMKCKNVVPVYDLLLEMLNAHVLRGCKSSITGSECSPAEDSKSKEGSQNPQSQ
ERa coact inh = ERα–SRC-1 coactivator interaction inhibitors, primary screen, biochemical, TR-FRET, ERα LBD, estradiol-bound. TR-FRET ER-alpha LBD / SRC-1 peptide. hit rate 1.7% among 86,000. AID 629, 2007. Estrogen receptor (Homo sapiens), P03372. inhibition, % at 25.6 µM; in the data active means inhibition above about 50%
A number is an active result; [ ] = remark or other dose. Sampled rows, rich in hits. Any-hit rate of the full collection: about 3.8%.

O=c1oc2ccc3ccccc3c2cc1-c1nc2ccccc2o1 was read as ERa coact pot inactive, hDAT+cocaine inactive, MT1-MMP txn act inactive, ERb coact inh inactive and ERa coact inh 51[fluorescence artefact?].
COc1ccccc1CNC(=O)c1cnc2ccccn2c1=O was read as ERa coact pot inactive, hDAT+cocaine 3.51, ERb coact inh inactive and ERa coact inh inactive.
Screening N#Cc1c(NC(=O)CN2CCN(S(=O)(=O)c3ccc4c(c3)OCCO4)CC2)sc2c1CCC2 returned ERa coact pot inactive, hDAT+cocaine inactive, MT1-MMP txn act inactive, ERb coact inh 53[fluorescence artefact?] and ERa coact inh 69[fluorescence artefact?].
`CC(C)NC(=O)CSc1nnc(C2CC2)n1-c1ccccc1` gave ERa coact pot inactive, hDAT+cocaine inactive, MT1-MMP txn act inactive, ERb coact inh inactive and ERa coact inh inactive.
For O=C1c2ccccc2C(=O)N1CCCOc1ccccc1 the results were ERa coact pot inactive, hDAT+cocaine inactive, MT1-MMP txn act inactive, ERb coact inh inactive and ERa coact inh inactive.
For CCCc1ccc(Oc2cc(N3CCOCC3)nc(-c3ccccc3)n2)cc1 the results were hDAT+cocaine inactive.
Screening Cc1ccc(C)c(OCCOCCN2CC(C)OC(C)C2)c1C (stereo not drawn) returned ERa coact pot inactive, hDAT+cocaine inactive, MT1-MMP txn act inactive, ERb coact inh inactive and ERa coact inh inactive.
`Cn1c(=O)[nH]c(=O)c2c1nc1n2CCCN1CCc1ccccc1` gave ERa coact pot inactive, hDAT+cocaine inactive, MT1-MMP txn act inactive, ERb coact inh 62 and ERa coact inh 65.
Screening O=C1CC(c2ccc3c(c2)OCO3)C2=C(CCCC2=O)N1 (stereo not drawn) returned ERa coact pot inactive, hDAT+cocaine inactive, MT1-MMP txn act inactive, ERb coact inh inactive and ERa coact inh inactive.
For CC(=O)N1C2(C=CC1(C)C(=O)NCc1ccccn1)CCCCC2 (stereo not drawn) the results were MT1-MMP txn act inactive.
Nc1nnnn1/N=C/c1cccc(OCc2ccccc2Cl)c1 was read as ERa coact pot inactive, hDAT+cocaine inactive, MT1-MMP txn act inactive, ERb coact inh inactive and ERa coact inh inactive.
`CC(C)OC(=O)CCc1nc2ccccc2[nH]c1=O` gave ERa coact pot inactive, hDAT+cocaine 2.1, MT1-MMP txn act inactive, ERb coact inh inactive and ERa coact inh inactive.
COC(=O)[C@@]1(C)C=C[C@@H](Cc2ccccc2)N1C(=O)c1ccccc1 was read as MT1-MMP txn act inactive.
Screening CCCCOC(=O)c1c(C)oc2ccc(NS(=O)(=O)c3ccc4c5c(cccc35)C(=O)N4)cc12 returned ERa coact pot inactive, hDAT+cocaine inactive, MT1-MMP txn act inactive, ERb coact inh 53 and ERa coact inh inactive.
Screening COc1cccc(Nc2nc(-c3sc(N)nc3C)cs2)c1 returned ERa coact pot inactive, hDAT+cocaine 2.21, MT1-MMP txn act inactive, ERb coact inh inactive and ERa coact inh inactive.
CC(=O)N(Cc1cc(=O)[nH]c2ccccc12)c1ccccc1 was read as ERa coact pot inactive, hDAT+cocaine inactive, MT1-MMP txn act inactive, ERb coact inh inactive and ERa coact inh inactive.
For COCCn1c(=NC(=O)c2ccc3c(c2)OCO3)c(C#N)cc2c(=O)n3cccc(C)c3nc21 the results were ERa coact pot inactive, hDAT+cocaine -2.2, MT1-MMP txn act inactive, ERb coact inh inactive and ERa coact inh inactive.
Screening COc1cccc(C(=O)Nc2nc(-c3ccc(S(=O)(=O)N4CCOCC4)cc3)cs2)c1 returned ERa coact pot 462.7[fluorescence artefact?], hDAT+cocaine inactive, MT1-MMP txn act inactive, ERb coact inh inactive and ERa coact inh inactive.
Screening CC(=O)OC1=C(C#N)Cn2ccc3cccc1c32 returned ERa coact pot inactive, hDAT+cocaine inactive, MT1-MMP txn act inactive, ERb coact inh inactive and ERa coact inh 61[fluorescence artefact?].
For COCCNC(=O)Cn1cc2c(n1)CCC(C)C2 (stereo not drawn) the results were ERa coact pot inactive, hDAT+cocaine inactive, MT1-MMP txn act inactive, ERb coact inh inactive and ERa coact inh inactive.
For CCOC(=O)/C(C#N)=C\c1ccc(OCC(=O)Nc2ccc(C)cc2C)c(OC)c1 the results were hDAT+cocaine inactive.
`O=C(C1CCN(Cc2ccc(OCc3ccccc3)cc2)CC1)N1CCCC1` gave ERa coact pot inactive, hDAT+cocaine inactive, MT1-MMP txn act inactive, ERb coact inh inactive and ERa coact inh inactive.
Screening CCOC(=O)CSc1cccc2cccnc12 returned ERa coact pot 237[fluorescence artefact?], hDAT+cocaine inactive, MT1-MMP txn act inactive, ERb coact inh inactive and ERa coact inh inactive.
`O=C(CSc1nnc(C2CC2)n1Cc1ccccc1)N1CCN(S(=O)(=O)c2ccccc2)CC1` gave ERa coact pot inactive, hDAT+cocaine -7.4, MT1-MMP txn act inactive, ERb coact inh inactive and ERa coact inh inactive.
For c1ccc2c(c1)OCC(c1nnc3sc(-c4cnccn4)nn13)O2 (stereo not drawn) the results were ERa coact pot inactive, hDAT+cocaine inactive, MT1-MMP txn act inactive, ERb coact inh 82[fluorescence artefact?] and ERa coact inh 92[fluorescence artefact?].
Screening C/C(=N\NC(=O)c1ccccc1O)c1c(O)cc(C)oc1=O returned hDAT+cocaine inactive.
`CN(CC1CCCO1)S(=O)(=O)c1ccc(C(=O)Nc2nc(-c3ccccn3)cs2)cc1` (stereo not drawn) gave ERa coact pot inactive, hDAT+cocaine 2.73, ERb coact inh inactive and ERa coact inh inactive.
`CN(C)C(CNS(=O)(=O)c1ccc(Cl)cc1)c1cccnc1` (stereo not drawn) gave ERa coact pot inactive, hDAT+cocaine inactive, ERb coact inh inactive and ERa coact inh inactive.
`CNC1=C(Br)C(=O)c2ccncc2C1=O` gave MT1-MMP txn act inactive.
Screening Cc1cccc(NC(=O)c2cc(NC(=O)C3CCCCC3C(=O)O)ccc2N2CCCCC2)c1 (stereo not drawn) returned ERa coact pot inactive, hDAT+cocaine 4, MT1-MMP txn act inactive, ERb coact inh inactive and ERa coact inh inactive.
Screening COc1ccc(C(O)c2nc3ccccc3s2)cc1 (stereo not drawn) returned ERa coact pot inactive, hDAT+cocaine -1.9, MT1-MMP txn act inactive, ERb coact inh inactive and ERa coact inh inactive.
For CCOC(=O)N1CCc2c(sc(NC(=O)c3ccc(S(=O)(=O)N4CCCC4)cc3)c2C#N)C1 the results were ERa coact pot 245, MT1-MMP txn act inactive, ERb coact inh inactive and ERa coact inh inactive.
For CCCc1cc(O)c2c(C)cc(=O)oc2c1 the results were ERa coact pot inactive, hDAT+cocaine inactive, MT1-MMP txn act inactive, ERb coact inh inactive and ERa coact inh inactive.
`Cc1ccc(CC2CC(=O)N(c3cc(C)on3)C2=O)cc1` (stereo not drawn) gave ERa coact pot 201[fluorescence artefact?], hDAT+cocaine inactive, MT1-MMP txn act inactive, ERb coact inh inactive and ERa coact inh inactive.

Screening data from PubChem BioAssay.
